Structures are written as SMILES. Records with an inconclusive call do not appear. Calls of active or inactive are those of the source. Rule for the calls: active = hit-call score of the fitted dose curve at least 0.9, where 1 is the maximum; inconclusive = response in the unintended direction; inactive = score below 0.9.

Read-out in the experiment: ABC Transporter (ABCB11), ABCB11 (gene 8647)
Put plainly: CLD_ABCB11_6hr: CellzDirect (CLD) Gene Expression Assay for ABC Transporter (ABCB11) at 6 hours (AID 2283675).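 Note: hits raise ABCB11 mRNA level so AC50 marks induction.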 Put shortly: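 Human primary hepatocytes (two donor preparations) given fresh chemical daily at multiple concentrations, vehicle 0.2% DMSO. ABCB11 mRNA induction measured 6 h after dosing by qNPA chemiluminescence versus DMSO; cytotoxicity annotated from morphology.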
With `CCCCOC(=O)c1ccccc1C(=O)O`, the call was inactive.

Consider `CCOP(=S)(OCC)SCCSCC`, for which the call was inactive. For `COc1cc(OC)nc(Sc2cccc(Cl)c2C(=O)O)n1`, the compound was classed as inactive. To `CC(COc1ccc(Oc2ccccc2)cc1)Oc1ccccn1` (stereo unspecified) belongs “inactive”; to `C[N+]1(C)CCCCC1`, “inactive”; to `CCOP(=O)(OCC)Oc1cc(C)nc(C(C)C)n1`, “inactive”.

These data come from PubChem BioAssay (EPA / NIEHS).
